In PubChem BioAssay (NCATS):
Results filed as inconclusive are left out. Where a call stands in place of a potency, no number is given. Calls of active or inactive are those of the source. The call rests on the fitted dose curve; in most records, active means well fitted cell-killing curve with a large enough effect; inconclusive means small, poorly fitted or top-dose-only effect, or effect the other way; inactive means no such curve, though single readings can be large or run the other way. *1 amine or outer side, *2 acyl side, *3 side chain or, on linkers, in order; H or OH if unused. Where a SMILES comes first, the peptide text is derived from it. Bridges are numbered along the chain shown (N, C = ends). [ ]: non-standard residue; d: D form. The star is where a group is joined. X5 = NC1=N[C@@H]([C@H](N[*:1])C(=O)[*:2])C[C@H](O)N1; ΔAla(Z-3-ureido) = NC(=O)N/C=C(\N)C(=O)O; β3hOrn = NCCC[C@H](N)CC(=O)*; Dap = NC[C@H](N)C(=O)O

Assay: qHTS assay to identify small molecule inhibitors of chordoma cells - UCH-1 (AID 1259355); further: nearly all actives have a fitted effect of over 55% in size
Conditions: UCH-1 chordoma viability, CellTiter-Glo, 48 h, combination, with auranofin plus four topoisomerase inhibitors; series mostly up to 46.1 µM
In short: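 Luminescent ATP read-out (CellTiter-Glo, 30min at room temperature) measured viability of UCH-1 cells exposed for 48hr to test drugs at 15 concentrations, co-dosed with a five-agent combination of auranofin, camptothecin, doxorubicin, rubitecan and topotecan.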
Potency means the concentration at half of the fitted maximal effect.

| SMILES | Potency |
| --- | --- |
| CO/N=C(\C(=O)N[C@@H]1C(=O)N2C(C(=O)[O-])=C(C[n+]3cccc4c3CCC4)CS[C@H]12)c1csc(N)n1 | inactive |
| CN(C)CCCSc1ccccc1NC(=O)/C=C/c1ccccc1 | inactive |
| Oc1cc(O)cc(O)c1 | inactive |
| O=C(NNCS(=O)(=O)O)c1ccncc1 | inactive |
| CN=C1C=CC(=C(c2ccc(N(C)C)cc2)c2ccc(N(C)C)cc2)C=C1 | 15.8 µM (active) |
| C=CCN1CCCC1CNC(=O)c1cc(S(N)(=O)=O)cc(OC)c1OC (centres undefined) | inactive |
| CC(C)[C@@H](C)/C=C/[C@@H](C)[C@H]1CC[C@H]2/C(=C/C=C3\C[C@@H](O)CC[C@@H]3C)CCC[C@]12C | inactive |
| NC(=O)c1cc[n+](CC2=C(C(=O)O)N3C(=O)[C@@H](NC(=O)C(c4ccccc4)S(=O)(=O)[O-])[C@H]3SC2)cc1 (some centres undefined) | inactive |
| CCCCCCCCCCCCCCCCCC[N+](C)(C)CCC[Si](OC)(OC)OC | inactive |
| CCC(C)[C@@H](N)C(=O)O (some centres undefined) | inactive |
| CN1CCCC(CN2c3ccccc3Sc3ccccc32)C1 (centres undefined) | inactive |
| CNC(=O)c1c(I)c(C(=O)NCC(=O)Nc2c(I)c(C(=O)O)c(I)c(C(=O)NCCO)c2I)c(I)c(N(C)C(C)=O)c1I | inactive |
| Cc1cccc(Nc2ncccc2C(=O)O)c1C | inactive |
| NCCC[C@H](N)CC(=O)N[C@H]1CNC(=O)[C@H]([C@H]2C[C@H](O)NC(N)=N2)NC(=O)/C(=C/NC(N)=O)NC(=O)[C@H](CO)NC(=O)[C@H](CO)NC1=O (β3hOrn-[Dap]SS[ΔAla(Z-3-ureido)][X5]; lactam 1-C) | inactive |
| C=Cc1ccc(S(=O)(=O)O)cc1 | inactive |
| CC(C)CCC[C@@H](C)[C@H]1CC(=O)C2=C3CC[C@H]4C[C@@H](O)CC[C@]4(C)[C@H]3CC[C@@]21C | inactive |
| S=C1SCN(Cc2ccccc2)CN1Cc1ccccc1 | inactive |
| NC[C@@H]1CC[C@@H](N)[C@@H](O[C@H]2[C@H](O)[C@@H](O[C@H]3O[C@H](CO)[C@@H](O)[C@H](N)[C@H]3O)[C@H](N)C[C@@H]2N)O1 | inactive |
| N[C@H](CC(=O)O)C(=O)O | inactive |
| Cc1ncc(C[n+]2csc(CCO)c2C)c(N)n1 | inactive |
| CCSc1ccc2c(c1)N(CCCN1CCN(C)CC1)c1ccccc1S2 | inactive |
| O=P(O)(O)OC[C@H](O)CO | inactive |
| COc1ccc2nc(NC(=O)Nc3ccccc3)sc2c1 | inactive |
| CO[C@@]1(NC(=O)C2SC(=C(C(N)=O)C(=O)O)S2)C(=O)N2C(C(=O)O)=C(CSc3nnnn3C)CS[C@@H]21 (some centres undefined) | inactive |
